{"source": "paper PMC11006913", "data": [{"biological_target": "PROP1 (Homo sapiens, UniProt O75360 56-141, R99H)", "sequence (O75360 56-141 R99H)": "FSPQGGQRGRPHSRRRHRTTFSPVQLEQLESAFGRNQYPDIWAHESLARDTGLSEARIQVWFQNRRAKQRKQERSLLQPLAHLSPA", "test": "PBM; 200 nM protein, PBS", "conditions": "dsDNA, one strand shown", "values": [{"sequence": "AATTAAAG", "binding signal": "10.9 upbm affinity estimate (log intensity, higher = more binding, comparable within an allelic series)"}, {"sequence": "AATTTATC", "binding signal": "9.17 upbm affinity estimate (log intensity, higher = more binding, comparable within an allelic series)"}, {"sequence": "TGCCAGCA", "binding signal": "6.79 upbm affinity estimate (log intensity, higher = more binding, comparable within an allelic series)"}, {"sequence": "ACGGAGGC", "binding signal": "6.65 upbm affinity estimate (log intensity, higher = more binding, comparable within an allelic series)"}, {"sequence": "AATTATGT", "binding signal": "10.7 upbm affinity estimate (log intensity, higher = more binding, comparable within an allelic series)"}, {"sequence": "CGGGCCTC", "binding signal": "6.84 upbm affinity estimate (log intensity, higher = more binding, comparable within an allelic series)"}, {"sequence": "CACAGCTC", "binding signal": "6.77 upbm affinity estimate (log intensity, higher = more binding, comparable within an allelic series)"}]}, {"biological_target": "ALX3 (Homo sapiens, UniProt O95076 139-225, L168Q)", "sequence (O95076 139-225 L168Q)": "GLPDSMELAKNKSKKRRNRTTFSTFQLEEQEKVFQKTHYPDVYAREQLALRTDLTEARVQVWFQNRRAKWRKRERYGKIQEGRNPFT", "test": "PBM; 200 nM protein, PBS", "conditions": "dsDNA, one strand shown", "values": [{"sequence": "AATTAAAG", "binding signal": "10.3 upbm affinity estimate (log intensity, higher = more binding, comparable within an allelic series)"}, {"sequence": "ACGGAGGC", "binding signal": "7.84 upbm affinity estimate (log intensity, higher = more binding, comparable within an allelic series)"}, {"sequence": "GAGAGCGC", "binding signal": "7.75 upbm affinity estimate (log intensity, higher = more binding, comparable within an allelic series)"}, {"sequence": "GAGGCACC", "binding signal": "7.51 upbm affinity estimate (log intensity, higher = more binding, comparable within an allelic series)"}]}, {"biological_target": "ALX3 (Homo sapiens, UniProt O95076 139-225, L168V)", "sequence (O95076 139-225 L168V)": "as the sequence (O95076 139-225 L168Q) above, with Q30V counted along it", "test": "PBM; 200 nM protein, PBS", "conditions": "dsDNA, one strand shown", "values": [{"sequence": "AATTAAAG", "binding signal": "9.9 upbm affinity estimate (log intensity, higher = more binding, comparable within an allelic series)"}, {"sequence": "ACGGAGGC", "binding signal": "7.82 upbm affinity estimate (log intensity, higher = more binding, comparable within an allelic series)"}, {"sequence": "GAGAGCGC", "binding signal": "7.76 upbm affinity estimate (log intensity, higher = more binding, comparable within an allelic series)"}, {"sequence": "GAGGCACC", "binding signal": "7.67 upbm affinity estimate (log intensity, higher = more binding, comparable within an allelic series)"}, {"sequence": "AATTAGAA", "binding signal": "9.7 upbm affinity estimate (log intensity, higher = more binding, comparable within an allelic series)"}]}, {"biological_target": "PROP1 (Homo sapiens, UniProt O75360 56-141, F88S)", "sequence (O75360 56-141 F88S)": "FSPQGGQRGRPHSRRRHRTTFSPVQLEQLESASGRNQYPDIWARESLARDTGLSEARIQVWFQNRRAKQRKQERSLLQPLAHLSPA", "test": "PBM; 200 nM protein, PBS", "conditions": "dsDNA, one strand shown", "values": [{"sequence": "AATTAAAG", "binding signal": "7.55 upbm affinity estimate (log intensity, higher = more binding, comparable within an allelic series)"}, {"sequence": "AATTTATC", "binding signal": "7.6 upbm affinity estimate (log intensity, higher = more binding, comparable within an allelic series)"}, {"sequence": "TGCCAGCA", "binding signal": "6.93 upbm affinity estimate (log intensity, higher = more binding, comparable within an allelic series)"}, {"sequence": "ACGGAGGC", "binding signal": "6.49 upbm affinity estimate (log intensity, higher = more binding, comparable within an allelic series)"}, {"sequence": "AATTATGT", "binding signal": "7.74 upbm affinity estimate (log intensity, higher = more binding, comparable within an allelic series)"}, {"sequence": "CGGGCCTC", "binding signal": "6.55 upbm affinity estimate (log intensity, higher = more binding, comparable within an allelic series)"}, {"sequence": "CACAGCTC", "binding signal": "6.99 upbm affinity estimate (log intensity, higher = more binding, comparable within an allelic series)"}]}, {"biological_target": "MSX2 (Homo sapiens, UniProt P35548 130-214, F161Y)", "sequence (P35548 130-214 F161Y)": "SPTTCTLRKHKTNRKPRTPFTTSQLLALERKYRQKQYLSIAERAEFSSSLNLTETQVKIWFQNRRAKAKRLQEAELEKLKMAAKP", "test": "PBM; 200 nM protein, PBS", "conditions": "dsDNA, one strand shown", "values": [{"sequence": "CCTGCGAG", "binding signal": "9.61 upbm affinity estimate (log intensity, higher = more binding, comparable within an allelic series)"}, {"sequence": "GCTGCAGC", "binding signal": "9.48 upbm affinity estimate (log intensity, higher = more binding, comparable within an allelic series)"}, {"sequence": "CAGCCCGC", "binding signal": "9.37 upbm affinity estimate (log intensity, higher = more binding, comparable within an allelic series)"}, {"sequence": "AGGAGGCG", "binding signal": "9.49 upbm affinity estimate (log intensity, higher = more binding, comparable within an allelic series)"}, {"sequence": "CAGCCGGC", "binding signal": "9.41 upbm affinity estimate (log intensity, higher = more binding, comparable within an allelic series)"}, {"sequence": "ACGGAGGC", "binding signal": "9.52 upbm affinity estimate (log intensity, higher = more binding, comparable within an allelic series)"}, {"sequence": "CCGTCTAG", "binding signal": "9.55 upbm affinity estimate (log intensity, higher = more binding, comparable within an allelic series)"}, {"sequence": "CGTGGAGC", "binding signal": "9.61 upbm affinity estimate (log intensity, higher = more binding, comparable within an allelic series)"}]}, {"biological_target": "T1, PAX4 (Homo sapiens, UniProt O43316 9-242, R227W)", "T1 sequence": "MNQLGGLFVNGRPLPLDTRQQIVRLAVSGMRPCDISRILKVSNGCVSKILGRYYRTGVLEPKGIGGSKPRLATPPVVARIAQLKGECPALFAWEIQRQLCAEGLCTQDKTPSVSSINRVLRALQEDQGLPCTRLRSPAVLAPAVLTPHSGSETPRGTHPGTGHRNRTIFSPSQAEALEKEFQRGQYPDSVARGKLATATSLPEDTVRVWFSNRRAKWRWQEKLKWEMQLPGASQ", "test": "PBM; 200 nM protein, PBS", "conditions": "dsDNA, one strand shown", "values": [{"sequence": "AAGGGGGA", "binding signal": "9.25 upbm affinity estimate (log intensity, higher = more binding, comparable within an allelic series)"}, {"sequence": "ATAATTTG", "binding signal": "11 upbm affinity estimate (log intensity, higher = more binding, comparable within an allelic series)"}, {"sequence": "GCTGCAGC", "binding signal": "9.46 upbm affinity estimate (log intensity, higher = more binding, comparable within an allelic series)"}, {"sequence": "AAATTAGT", "binding signal": "10.9 upbm affinity estimate (log intensity, higher = more binding, comparable within an allelic series)"}, {"sequence": "AGTCCGGC", "binding signal": "9.3 upbm affinity estimate (log intensity, higher = more binding, comparable within an allelic series)"}, {"sequence": "CAGCCCGC", "binding signal": "9.09 upbm affinity estimate (log intensity, higher = more binding, comparable within an allelic series)"}, {"sequence": "CAGCCGGC", "binding signal": "9.13 upbm affinity estimate (log intensity, higher = more binding, comparable within an allelic series)"}, {"sequence": "AATTATGT", "binding signal": "11 upbm affinity estimate (log intensity, higher = more binding, comparable within an allelic series)"}, {"sequence": "CATATTAA", "binding signal": "11 upbm affinity estimate (log intensity, higher = more binding, comparable within an allelic series)"}, {"sequence": "AATTAGAA", "binding signal": "10.9 upbm affinity estimate (log intensity, higher = more binding, comparable within an allelic series)"}]}, {"biological_target": "HOXA2 (Homo sapiens, UniProt O43364 129-215, Y150S)", "sequence (O43364 129-215 Y150S)": "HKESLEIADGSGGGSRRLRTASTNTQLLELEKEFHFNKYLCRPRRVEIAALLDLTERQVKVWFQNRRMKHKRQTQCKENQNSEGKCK", "test": "PBM; 200 nM protein, PBS", "conditions": "dsDNA, one strand shown", "values": [{"sequence": "CCGCAGAC", "binding signal": "10.5 upbm affinity estimate (log intensity, higher = more binding, comparable within an allelic series)"}, {"sequence": "GCTGCAGC", "binding signal": "10.6 upbm affinity estimate (log intensity, higher = more binding, comparable within an allelic series)"}, {"sequence": "GAGGCACC", "binding signal": "10.4 upbm affinity estimate (log intensity, higher = more binding, comparable within an allelic series)"}]}, {"biological_target": "ALX1 (Homo sapiens, UniProt Q15699 118-204)", "sequence (Q15699 118-204)": "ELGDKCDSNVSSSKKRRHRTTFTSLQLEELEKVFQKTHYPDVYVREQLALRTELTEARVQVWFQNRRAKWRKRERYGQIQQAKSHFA", "test": "PBM; 200 nM protein, PBS", "conditions": "dsDNA, one strand shown", "values": [{"sequence": "AAATTAGT", "binding signal": "12.1 upbm affinity estimate (log intensity, higher = more binding, comparable within an allelic series)"}, {"sequence": "GAGGACTC", "binding signal": "6.39 upbm affinity estimate (log intensity, higher = more binding, comparable within an allelic series)"}, {"sequence": "GACCGTCC", "binding signal": "6.51 upbm affinity estimate (log intensity, higher = more binding, comparable within an allelic series)"}, {"sequence": "ACCCTCGG", "binding signal": "6.48 upbm affinity estimate (log intensity, higher = more binding, comparable within an allelic series)"}, {"sequence": "AATTTTCA", "binding signal": "10 upbm affinity estimate (log intensity, higher = more binding, comparable within an allelic series)"}, {"sequence": "GACTGGAC", "binding signal": "6.44 upbm affinity estimate (log intensity, higher = more binding, comparable within an allelic series)"}]}, {"biological_target": "ALX3 (Homo sapiens, UniProt O95076 139-225, N203S)", "sequence (O95076 139-225 N203S)": "as the sequence (O95076 139-225 L168Q) above, with Q30L, N65S counted along it", "test": "PBM; 200 nM protein, PBS", "conditions": "dsDNA, one strand shown", "values": [{"sequence": "AATTAAAG", "binding signal": "8.43 upbm affinity estimate (log intensity, higher = more binding, comparable within an allelic series)"}, {"sequence": "ACGGAGGC", "binding signal": "7.76 upbm affinity estimate (log intensity, higher = more binding, comparable within an allelic series)"}, {"sequence": "GAGAGCGC", "binding signal": "7.72 upbm affinity estimate (log intensity, higher = more binding, comparable within an allelic series)"}, {"sequence": "GAGGCACC", "binding signal": "7.65 upbm affinity estimate (log intensity, higher = more binding, comparable within an allelic series)"}, {"sequence": "CATATTAA", "binding signal": "8.71 upbm affinity estimate (log intensity, higher = more binding, comparable within an allelic series)"}, {"sequence": "AAGTAATT", "binding signal": "8.65 upbm affinity estimate (log intensity, higher = more binding, comparable within an allelic series)"}]}, {"biological_target": "PRRX1 (Homo sapiens, UniProt P54821 80-166)", "sequence (P54821 80-166)": "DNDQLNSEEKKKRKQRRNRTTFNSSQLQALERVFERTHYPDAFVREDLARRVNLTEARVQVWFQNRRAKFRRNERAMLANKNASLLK", "test": "PBM; 200 nM protein, PBS", "conditions": "dsDNA, one strand shown", "values": [{"sequence": "ATAATTTG", "binding signal": "13.2 upbm affinity estimate (log intensity, higher = more binding, comparable within an allelic series)"}, {"sequence": "GCTGCAGC", "binding signal": "9.11 upbm affinity estimate (log intensity, higher = more binding, comparable within an allelic series)"}, {"sequence": "CAGCCGGC", "binding signal": "8.9 upbm affinity estimate (log intensity, higher = more binding, comparable within an allelic series)"}, {"sequence": "AATTATGT", "binding signal": "13.3 upbm affinity estimate (log intensity, higher = more binding, comparable within an allelic series)"}]}, {"biological_target": "HOXA2 (Homo sapiens, UniProt O43364 129-215)", "sequence (O43364 129-215)": "as the sequence (O43364 129-215 Y150S) above, with S22Y counted along it", "test": "PBM; 200 nM protein, PBS", "conditions": "dsDNA, one strand shown", "values": [{"sequence": "CCGCAGAC", "binding signal": "6.96 upbm affinity estimate (log intensity, higher = more binding, comparable within an allelic series)"}, {"sequence": "GCTGCAGC", "binding signal": "6.95 upbm affinity estimate (log intensity, higher = more binding, comparable within an allelic series)"}, {"sequence": "GAGGCACC", "binding signal": "7.42 upbm affinity estimate (log intensity, higher = more binding, comparable within an allelic series)"}]}, {"biological_target": "HOXB6 (Homo sapiens, UniProt P17509 132-218)", "sequence (P17509 132-218)": "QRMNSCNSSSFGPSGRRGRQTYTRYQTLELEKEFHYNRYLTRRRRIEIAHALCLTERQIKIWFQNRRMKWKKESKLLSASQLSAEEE", "test": "PBM; 200 nM protein, PBS", "conditions": "dsDNA, one strand shown", "values": [{"sequence": "AAGGGGGA", "binding signal": "8.75 upbm affinity estimate (log intensity, higher = more binding, comparable within an allelic series)"}, {"sequence": "AGTCCGGC", "binding signal": "8.89 upbm affinity estimate (log intensity, higher = more binding, comparable within an allelic series)"}, {"sequence": "CAGCCCGC", "binding signal": "8.96 upbm affinity estimate (log intensity, higher = more binding, comparable within an allelic series)"}]}]}
